Test results published in PubChem BioAssay AID1159580 (chemical genetic matrix, 2015).
Hit rate of the full screen: of about 5,500 compounds, about 2,000 (36%) were called active. Not shown: some 18% with an inconclusive outcome. No stated cut-off is given here; in the data, active means normalized growth mostly below about 0.91 (no sharp cut-off); inconclusive means no clear call, values can overlap the other calls; inactive means mostly above about 0.92. The list shows a part of the results.

Test: chemical genetic growth profiling, strain panel (AID 1159580);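 further: tested at 20 µM; growth read once vehicle control cultures reached saturation at 30 °C; 1 = growth at the plate median or of vehicle wells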
Conditions: S. cerevisiae deletion strains, growth OD

Measured: normalized growth

Cc1cc(C2=CSC3=NCCN23)ccc1Cl
inactive: locus YAL013W, strain DEP1, stronger effect = lower value 0.99 | locus YBR229C, strain ROT2, stronger effect = lower value 1.01 | locus YDL101C, strain DUN1, stronger effect = lower value 0.974 | locus YDL134C, strain PPH21, stronger effect = lower value 0.989 | locus YDR150W, strain NUM1, stronger effect = lower value 0.974 | locus YEL061C, strain CIN8, stronger effect = lower value 1 | locus YGR078C, strain PAC10, stronger effect = lower value 0.989 | locus YHR030C, strain SLT2, stronger effect = lower value 0.872 | locus YHR087W, strain rtc3, stronger effect = lower value 1.01 | locus YJL187C, strain SWE1, stronger effect = lower value 1 | locus YJR043C, strain POL32, stronger effect = lower value 0.999 | locus YJR075W, strain HOC1, stronger effect = lower value 0.982 | locus YLR039C, strain RIC1, stronger effect = lower value 1.02 | locus YLR058C, strain SHM2 (second series), stronger effect = lower value 0.996 | locus YLR085C, strain ARP6, stronger effect = lower value 0.933 | locus YLR262C, strain YPT6, stronger effect = lower value 1.03 | locus YML094W, strain GIM5, stronger effect = lower value 0.99 | locus YMR219W, strain ESC1, stronger effect = lower value 0.987 | locus YMR263W, strain SAP30, stronger effect = lower value 0.998 | locus YNL153C, strain GIM3, stronger effect = lower value 0.992 | locus YNL298W, strain CLA4 (second series), stronger effect = lower value 0.946 | locus YNL322C, strain KRE1, stronger effect = lower value 0.989 | locus YNR030W, strain Alg12, stronger effect = lower value 0.994 | locus YOL006C, strain TOP1, stronger effect = lower value 0.752 | locus YPL055C, strain LGE1, stronger effect = lower value 1.02 | locus YPL241C, strain CIN2, stronger effect = lower value 0.975 | locus YPR135W, strain CTF4, stronger effect = lower value 0.709
